Assay results published in PubChem BioAssay AID1159580 (chemical genetic matrix, 2015).
Several values for one entry are separate records, joined by “and”; a condition that tells them apart may be missing. Identical values can stand only once. The whole screen tested about 5,500 compounds, of which about 2,000 (36%) were called active. About 18% were inconclusive and are not listed. No stated cut-off is given here; in the data, active means normalized growth mostly below about 0.91 (no sharp cut-off); inconclusive means no clear call, values can overlap the other calls; inactive means mostly above about 0.92. The list shows a part of the results. Where a structure was tested more than once in an assay, its records may differ in their call.

Assay: chemical genetic growth profiling, strain panel (AID 1159580);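 further: tested at 20 µM; growth read once vehicle control cultures reached saturation at 30 °C; 1 = growth at the plate median or of vehicle wells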
Conditions: growth OD
[1] = S. cerevisiae deletion strains, locus YAL040C, strain CLN3, stronger effect = lower value
[2] = S. cerevisiae deletion strains, locus YCL061C, strain MRC1 (second series), stronger effect = lower value
[3] = S. cerevisiae deletion strains, locus YDR150W, strain NUM1, stronger effect = lower value
[4] = S. cerevisiae deletion strains, locus YDR363W, strain ESC2, stronger effect = lower value
[5] = S. cerevisiae deletion strains, locus YER002W, strain NOP16, stronger effect = lower value
[6] = S. cerevisiae deletion strains, locus YGR229C, strain SMI1, stronger effect = lower value
[7] = S. cerevisiae deletion strains, locus YHR030C, strain SLT2, stronger effect = lower value
[8] = S. cerevisiae deletion strains, locus YJL095W, strain BCK1, stronger effect = lower value
[9] = S. cerevisiae deletion strains, locus YJR075W, strain HOC1, stronger effect = lower value
[10] = S. cerevisiae deletion strains, locus YMR263W, strain SAP30, stronger effect = lower value
[11] = S. cerevisiae deletion strains, locus YNL153C, strain GIM3, stronger effect = lower value
[12] = S. cerevisiae deletion strains, locus YNL175C, strain NOP13, stronger effect = lower value
[13] = S. cerevisiae deletion strains, locus YNL197C, strain WHI3, stronger effect = lower value
[14] = S. cerevisiae deletion strains, locus YNL224C, strain SQS1, stronger effect = lower value
[15] = S. cerevisiae deletion strains, locus YNL322C, strain KRE1, stronger effect = lower value
[16] = S. cerevisiae deletion strains, locus YOR083W, strain WHI5 (second series), stronger effect = lower value
[17] = S. cerevisiae deletion strains, locus YPL055C, strain LGE1, stronger effect = lower value
[18] = S. cerevisiae deletion strains, locus YPL241C, strain CIN2, stronger effect = lower value

Measured: normalized growth

CCCCCCCCCCCCCCCCCC(=O)OC(CC(=O)O)C[N+](C)(C)C (configuration not stated)
0.983 (inactive) and 0.182 (active): [15]
inactive: S. cerevisiae deletion strains, locus YBR229C, strain ROT2, stronger effect = lower value 1.03 | [2] 0.991 | [4] 0.985 | [5] 1.01 | S. cerevisiae deletion strains, locus YJL134W, strain LCB3, stronger effect = lower value 1.01 | S. cerevisiae deletion strains, locus YJL168C, strain set2, stronger effect = lower value 0.956 | S. cerevisiae deletion strains, locus YKL068W, stronger effect = lower value 1 | S. cerevisiae deletion strains, locus YLR039C, strain RIC1, stronger effect = lower value 1.1 | S. cerevisiae deletion strains, locus YLR262C, strain YPT6, stronger effect = lower value 1.09 | S. cerevisiae deletion strains, locus YNR052C, strain pop2, stronger effect = lower value 0.961 | S. cerevisiae deletion strains, locus YOR061W, strain CKA2, stronger effect = lower value 0.949 | S. cerevisiae deletion strains, locus YOR069W, strain VPS5, stronger effect = lower value 1 | S. cerevisiae deletion strains, locus YPR141C, strain kar3, stronger effect = lower value 1.05
1.03 (inactive) and 0.297 (active): S. cerevisiae deletion strains, locus YMR307W, strain GAS1, stronger effect = lower value
active: S. cerevisiae deletion strains, locus YAL013W, strain DEP1, stronger effect = lower value 0.117 | [1] 0.47 | S. cerevisiae deletion strains, locus YBR021W, strain FUR4, stronger effect = lower value 0.0953 | S. cerevisiae deletion strains, locus YCL029C, strain bik1, stronger effect = lower value 0.316 | S. cerevisiae deletion strains, locus YDL035C, strain GPR1, stronger effect = lower value 0.283 | S. cerevisiae deletion strains, locus YDL074C, strain BRE1, stronger effect = lower value 0.238 | S. cerevisiae deletion strains, locus YDL101C, strain DUN1, stronger effect = lower value 0.374 | S. cerevisiae deletion strains, locus YDL134C, strain PPH21, stronger effect = lower value 0.142 | S. cerevisiae deletion strains, locus YDL185W, strain tfp1, stronger effect = lower value 0.0578 | S. cerevisiae deletion strains, locus YDL192W, strain arf1, stronger effect = lower value 0.917 | S. cerevisiae deletion strains, locus YDR101C, strain arx1, stronger effect = lower value 0.679 | [3] 0.583 | S. cerevisiae deletion strains, locus YDR162C, strain NBP2, stronger effect = lower value 0.0806 | S. cerevisiae deletion strains, locus YDR318W, strain mcm21, stronger effect = lower value 0.348 | S. cerevisiae deletion strains, locus YDR388W, stronger effect = lower value 0.0585 | S. cerevisiae deletion strains, locus YDR502C, strain sam2, stronger effect = lower value 0.619 | S. cerevisiae deletion strains, locus YEL061C, strain CIN8, stronger effect = lower value 0.44 | S. cerevisiae deletion strains, locus YER110C, stronger effect = lower value 0.156 | S. cerevisiae deletion strains, locus YER155C, strain BEM2, stronger effect = lower value 0.274 | S. cerevisiae deletion strains, locus YER167W, strain BCK2, stronger effect = lower value 0.214 | S. cerevisiae deletion strains, locus YGL078C, strain dbp3, stronger effect = lower value 0.62 | S. cerevisiae deletion strains, locus YGL086W, strain mad1, stronger effect = lower value 0.23 | S. cerevisiae deletion strains, locus YGL248W, strain PDE1, stronger effect = lower value 0.153 | S. cerevisiae deletion strains, locus YGR135W, strain pre9, stronger effect = lower value 0.185 | [6] 0.797 and 0.0756 | S. cerevisiae deletion strains, locus YGR252W, strain gcn5, stronger effect = lower value 0.155 | [7] 0.109 | S. cerevisiae deletion strains, locus YHR079C, strain IRE1 (second series), stronger effect = lower value 0.585 | S. cerevisiae deletion strains, locus YHR094C, strain hxt1, stronger effect = lower value 0.608 | S. cerevisiae deletion strains, locus YHR129C, strain ARP1, stronger effect = lower value 0.637 | S. cerevisiae deletion strains, locus YHR200W, strain rpn10, stronger effect = lower value 0.871 | S. cerevisiae deletion strains, locus YIL066C, strain RNR3, stronger effect = lower value 0.0537 | S. cerevisiae deletion strains, locus YIL073C, strain SPO22, stronger effect = lower value 0.108 | S. cerevisiae deletion strains, locus YIL125W, strain kgd1, stronger effect = lower value 0.59 | S. cerevisiae deletion strains, locus YIR030C, strain dcg1, stronger effect = lower value 0.587 | [8] 0.0851 | S. cerevisiae deletion strains, locus YJL187C, strain SWE1 (second series), stronger effect = lower value 0.571 | S. cerevisiae deletion strains, locus YJR043C, strain POL32, stronger effect = lower value 0.567 | [9] 0.146 | S. cerevisiae deletion strains, locus YKL009W, strain mrt4, stronger effect = lower value 0.504 | S. cerevisiae deletion strains, locus YKL085W, strain MDH1 (second series), stronger effect = lower value 0.56 | S. cerevisiae deletion strains, locus YKL085W, strain MDH1, stronger effect = lower value 0.56 | S. cerevisiae deletion strains, locus YKL190W, strain CNB1, stronger effect = lower value 0.0864 | S. cerevisiae deletion strains, locus YKR001C, strain vps1, stronger effect = lower value 0.89 | S. cerevisiae deletion strains, locus YLR058C, strain SHM2, stronger effect = lower value 0.598 | S. cerevisiae deletion strains, locus YLR102C, strain apc9, stronger effect = lower value 0.848 | S. cerevisiae deletion strains, locus YLR268W, strain sec22, stronger effect = lower value 0.168 | S. cerevisiae deletion strains, locus YLR330W, strain CHS5, stronger effect = lower value 0.0585 | S. cerevisiae deletion strains, locus YLR342W, strain FKS1 (second series), stronger effect = lower value 0.102 | S. cerevisiae deletion strains, locus YLR371W, strain rom2, stronger effect = lower value 0.9 | S. cerevisiae deletion strains, locus YLR418C, strain cdc73, stronger effect = lower value 0.101 | S. cerevisiae deletion strains, locus YML016C, strain PPZ1, stronger effect = lower value 0.229 | S. cerevisiae deletion strains, locus YML032C, strain rad52, stronger effect = lower value 0.499 | S. cerevisiae deletion strains, locus YML124C, strain tub3, stronger effect = lower value 0.88 | S. cerevisiae deletion strains, locus YMR078C, strain ctf18, stronger effect = lower value 0.392 | S. cerevisiae deletion strains, locus YMR223W, strain ubp8, stronger effect = lower value 0.406 | S. cerevisiae deletion strains, locus YNL067W, strain RPL9B, stronger effect = lower value 0.698 | S. cerevisiae deletion strains, locus YNL128W, strain TEP1, stronger effect = lower value 0.752 | [11] 0.281 | [12] 0.249 | [13] 0.736 | [14] 0.391 | S. cerevisiae deletion strains, locus YNL233W, strain BNI4, stronger effect = lower value 0.136 | S. cerevisiae deletion strains, locus YNL250W, strain rad50, stronger effect = lower value 0.69 | S. cerevisiae deletion strains, locus YNL271C, strain bni1, stronger effect = lower value 0.736 | S. cerevisiae deletion strains, locus YNL298W, strain CLA4, stronger effect = lower value 0.192 | S. cerevisiae deletion strains, locus YNL307C, strain MCK1, stronger effect = lower value 0.0704 | S. cerevisiae deletion strains, locus YOL006C, strain TOP1, stronger effect = lower value 0.101 | S. cerevisiae deletion strains, locus YOL147C, strain pex11, stronger effect = lower value 0.118 | [16] 0.102 | S. cerevisiae deletion strains, locus YOR136W, strain idh2, stronger effect = lower value 0.773 | S. cerevisiae deletion strains, locus YOR144C, strain elg1, stronger effect = lower value 0.569 | S. cerevisiae deletion strains, locus YOR184W, strain ser1, stronger effect = lower value 0.0857 | S. cerevisiae deletion strains, locus YOR316C, strain cot1, stronger effect = lower value 0.582 | S. cerevisiae deletion strains, locus YPR119W, strain clb2, stronger effect = lower value 0.796 | S. cerevisiae deletion strains, locus YPR163C, strain tif3, stronger effect = lower value 0.0804 | S. cerevisiae deletion strains, locus YPR167C, strain met16, stronger effect = lower value 0.587 | S. cerevisiae deletion strains, strain wtn01, stronger effect = lower value 0.303 | S. cerevisiae strains, strain wild type, stronger effect = lower value 0.51
0.892 (inactive) and 0.209 (active): [17]
1 (inactive) and 0.232 (active): [10]
0.96 (inactive) and 0.778 (active): [18]
0.976 (inactive) and 0.122 (active): S. cerevisiae deletion strains, locus YGR078C, strain PAC10, stronger effect = lower value

CCCCCCCCCCCCCCCC(=O)OC(CC(=O)O)C[N+](C)(C)C (configuration not stated)
active: [2] 0.492 | [3] 0.56 | [4] 0.784 | [5] 0.424 | [6] 0.0686 | [9] 0.724 | [10] 0.584 | [11] 0.0876 | [12] 0.0754 | [13] 0.0681 | [14] 0.0761 | [15] 0.354 | [16] 0.0749 | [17] 0.383
inactive: [1] 1.07 | [18] 0.976

CCC(=O)O[C@H](CC(=O)O)C[N+](C)(C)C
inactive: [7] 1.02 | S. cerevisiae deletion strains, locus YHR079C, strain IRE1, stronger effect = lower value 1.05 | [8] 1.05 | S. cerevisiae deletion strains, locus YJR066W, strain TOR1, stronger effect = lower value 0.967 | S. cerevisiae deletion strains, locus YLR113W, strain HOG1, stronger effect = lower value 1.02 | S. cerevisiae deletion strains, locus YNL183C, strain NPR1, stronger effect = lower value 0.988 | S. cerevisiae deletion strains, locus YOR231W, strain MKK1, stronger effect = lower value 1.04 | S. cerevisiae deletion strains, locus YPL256C, strain CLN2, stronger effect = lower value 1.04
